The supplement of paper PMC6555819

system: THRa homodimer (NR concentration 90 nM); test: PBM binding z-score (relative to random genomic background probes); higher = stronger binding; sequences stand for … in GC…GCGATTGACAGCGTAGAATGAAGG
Method in brief: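 Random background probes are the reference for binding z-scores. These scores derive from regression-normalized fluorescence on custom Agilent 4×180K protein-binding microarrays incubated 1 h with ligand-free nuclear receptor dimers. Binding was detected with antibodies against each partner (one per run).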

Row | Sequence | PBM binding z-score
1 | ATCGAAAGGACGAAGGTGAGTATACCCACCCGAA | -0.316
2 | ATCTTTAGGTAACAAGTTCAGTGAAAGAGAGGAC | 1.4
3 | CGTACTGGGCCATTCAGAGGTCATTGATCATATG | 1.54
4 | CGTCCAAGGTCAAAGATCAGTGAAGAGATGACGG | 1.87
5 | CGTGCTAGGTCAATGGTCAGCTAAAGCAGCTCGC | 0.655
6 | TAGCCTAGGTCATTGGGCCAGAATAGTACGCATC | 0.586
7 | TCGAGTAGGTTAGGGGCATGCAGAATGGCGTCGA | 0.12
8 | TGTCAAAGTTCAAAGGTAACGTGAGTATCCACAC | -0.326
9 | AGAATCAGGTTATACGTAGATCAGGGAAGAAAGT | 0.768
10 | CCTATTGGGCCATTCAGAGGTCATTGATCATATG | 1.54
11 | ACAGACAGGTGAGTGAAGGTAACTCCGCTGGACG | -0.349
12 | CCGACTGGGGCATAATGTTACCATAAGCCAGCCC | -0.413
13 | TAGCCTAGGACATTGGGCCAGTATAGTACGCATC | -0.00513
14 | CGAACTAGGTTATTGACAGGACAGTGAATAGTAA | -0.0792
15 | TCTGCTAGGTTAACGATGGTCAGCTAATCTGCTA | -1.07
16 | CCTGCTAGGTCAATGGTCAGCTACAGCAGCTCGC | 1
17 | CGTCCAAGGTTAGCAGGTCAGTGAAAGCGACGTG | 0.653
18 | GGAACGAGGGCAAATTTGATAGCATCTGTCGACG | -0.432
19 | AGCTCTAGGTAACAAGTTCAGTGAAAGAGAGGAC | 0.681
20 | GATCCAGGGTCAAGGCCAGAGTACGCGTATTGAT | 1.11
21 | ATCTCTAGGTAAGTCTCAGTTCAGTGAAGAACGC | 1.23
22 | CAGCCTAGGTCTGGGCCAGTATAGGAGGAACGTT | -1.16
